# Measured values taken from PubChem BioAssay AID588335 (The Scripps Research Institute Molecular Screening Center, 2011).
# Among all 360,000 compounds or so, about 4,500 (1.2%) were called active. What follows is part of a selection rich in actives, with near analogues and random picks from the rest. Unmarked numbers belong to inactive results. Cut-off read from the data, not from the text of the source: active = inhibition above about 30%; inactive = the rest.
# Experiment: GDH-TPI coupling enzyme inhibitors, primary screen, artefact control for M. tuberculosis FBA inhibitor project, biochemical, absorbance, full deck (AID 588335);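 note: 0% = DMSO wells and 100% = wells lacking the enzyme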
# Conditions: GDH-TPI coupled enzyme counterscreen, NADH absorbance; at 4.8 µM; stronger effect = higher value
row,SMILES,inhibition
1,COCCN(CCOC)S(=O)(=O)c1ccc(/C(O)=C(\C#N)c2nc3ccccc3[nH]2)cc1,42.7% (active)
2,S=C(NCC1CCCO1)N1CCN(c2ccc(Cl)c(Cl)c2)CC1 (stereo unspecified),-2.84%
3,Cc1cc(C(=O)N/N=C/c2ccc(O)c([N+](=O)[O-])c2)c(C)n1-c1ccc(F)cc1,51.7% (active)
4,COC(=O)C(C(=O)Nc1cccc(Cl)c1C)C1CCCC1 (stereo unspecified),2.59%
5,CC(C)CC1C(=O)N(Cc2cn(Cc3ccco3)nn2)CCS(=O)(=O)N1Cc1ccc(-c2ccc(Cl)c(Cl)c2)cc1 (stereo unspecified),-1.42%
6,CC12CCC(=O)N1C(C(=O)NCCN1C(=O)S/C(=C\c3ccccc3F)C1=O)CS2 (stereo unspecified),21.5%
7,CC(C)(C)c1ccc(NC(=O)COC(=O)CCc2nc3ccccc3c(=O)[nH]2)cc1,3.69%
8,COc1ccc2ccccc2c1CNCc1ccccn1,-14.6%
9,O=C(CSc1nnc(-c2cccnc2)n1Cc1ccco1)c1ccc(Cl)c(Cl)c1,-5.03%
10,CN1CCN(CCNC(=O)Nc2ccccc2[N+](=O)[O-])CC1,1.97%
11,O=C(NCCCN1CCN(c2ccc(F)cc2)CC1)Nc1ccc([N+](=O)[O-])cc1,21.2%
12,COc1ccc(O)c(/C=N/N=C/c2cccc([N+](=O)[O-])c2)c1,-12.3%
13,Cc1ccccc1N1CC(c2nc3ccccc3[nH]2)CC1=O (stereo unspecified),2.42%
14,O=C(Nc1ccc(Cl)cc1)c1cccc(OC(=S)N2CCOCC2)c1,-5.96%
15,Cc1cc2c(cc1C)NC(c1ccccn1)C1=C(CC(C)(C)CC1=O)N2 (stereo unspecified),29.6%
16,Cc1ccccc1-n1c(C)cc(/C=C2\NC(=O)NC2=O)c1C,32.7% (active)
17,COc1ccccc1Oc1ccc(N/C=C2/CCCC2=O)cc1,33.3% (active)
18,COc1ccc(OC)c(/C=N/NC(=O)c2ccc[n+](CC(=O)c3ccccc3)c2)c1,11.2%
19,O=S(=O)(c1ccc(SCc2ccc(Br)cc2)nc1)N1CCOCC1,0.32%
20,Cc1ccc(C)c(NC(=O)NNC(=O)c2ccc3ccccc3c2O)c1,12.5%
21,COc1c(O)cc2oc(-c3ccc(O)c(O)c3)cc(=O)c2c1O,22%
